Data reported in PubChem BioAssay (NCI).
About 83,000 compounds went through this panel and 20% of them were active in at least one assay; those are over-represented in the sample as a whole.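 Single-concentration screen, 48 h exposure, 96-well plates. Endpoint: percent growth. Below 10 = active.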 A number with no mark means an inactive call. The source made the active and inactive calls.

Each compound was assayed on TK-10 renal (assay: NCI-60 one-dose screen, 48 h (100 = growth as untreated, 0 = no growth, -100 = all killed)). Conditions: 10 µM unless noted.
Protocol: Growth inhibition of the TK-10 human tumor cell line is measured as a screen for anti-cancer activity. Cells are grown in 96 well plates and exposed to the test compound for 48 hours. Compounds are tested at a single concentration, which is 10^-5 M for most compounds. The reported endpoint is percent growth (GI% or GIPRCNT), where numbers from 0 - 100% represent growth inhibition, and numbers from -100% - 0 represent cell death. For example, a value of 40 represents 60% growth inhibition. A value of 0 means no net growth occurred over the course of the experiment. A value of -40 indicates 40% of cells at the beginning of the experiment died by the end of the experiment. A value of -100 means all cells are dead at the end of the experiment.
NCI-60 Human Tumor Cell Lines Screen was performed using the standard one-dose NCI protocol, which is described in more detail at https://dtp.cancer.gov/discovery_development/nci-60/default.htm.
Compounds with GIPRCNT values below 10 were considered active. Activity score was based on GIPRCNT using the following formula: […]
Score is 0 for GIPRCNT values of 100 or above, 50 for GIPRCNT values of 0, and 100 for GIPRCNT values of -100.

**Q.** With O=C(/C=C/c1ccc2ccccc2c1)Nc1ncc(Cc2ccccc2)s1 as the compound, how does the growth read?
**A.** 22.6%

**Q.** COc1ccc2c(c1)c(-c1nc(-c3c[nH]c4ncccc34)cs1)cn2C was tested. Which growth did it give?
**A.** 60.3%

**Q.** For N#CCCCCCn1c2ccccc2c2c3[nH]c(=O)[nH]c(=O)c3c3c4ccccc4n(CCCCCC#N)c3c21, which growth is on record?
**A.** 65.6%

**Q.** For N#C/C(=C\c1ccc(-c2ccc(Br)cc2)o1)c1nc(-c2ccco2)cs1, which growth is on record?
**A.** 38.7%

**Q.** Nc1c(C(=O)Nc2cccc(Br)c2)sc2nc3c(cc12)C(=O)CCC3 was tested. Which growth did it give?
**A.** 69%

**Q.** Which growth does the source give for Cc1cc(N(CCCNc2ccnc3cc(Cl)ccc23)Cc2ccco2)nc(N2CCN(C)CC2)n1 here?
**A.** 117%

**Q.** CCCC1CCCCN1C(=O)OCC(C)C (stereo not given) was tested. Which growth did it give?
**A.** 107%

**Q.** c1cc(N2CCCC2)c2nc(-c3[nH]ncc3Nc3ncnc4[nH]ccc34)[nH]c2c1 was tested. Which growth did it give?
**A.** -26.4% (active)

**Q.** Which growth does the source give for COc1cc2c(cc1-c1c(C)noc1C)ncc1nc(C3CCCCC3)n([C@@H](C)COC(F)F)c12 here?
**A.** 28.9%

**Q.** For O=C1OC(c2ccc(Cl)c(Cl)c2)=C/C1=C/c1cccc([N+](=O)[O-])c1, which growth is on record?
**A.** 179%

**Q.** Which growth does the source give for CCN1CCN(C(=O)[C@@]2(C)CC[C@]3(C)CC[C@]4(C)C(=CC(=O)[C@@H]5[C@@]6(C)CC[C@H](OCCC#N)C(C)(C)[C@@H]6CC[C@]54C)[C@@H]3C2)CC1 here?
**A.** 93.4%

**Q.** Which growth does the source give for C=C(C)[C@@H]1CC[C@]2(c3nnc(-c4ccncc4)o3)CC[C@]3(C)[C@H](CC[C@@H]4[C@@]5(C)CCC(=O)NC(C)(C)[C@@H]5CC[C@]43C)[C@@H]12 here?
**A.** 143%

**Q.** Cc1cc(N=O)cc(C(C)(C)C)c1O was tested. Which growth did it give?
**A.** 94.1%

**Q.** Which growth does the source give for N#CC1=C(N)Oc2ccc3ccccc3c2C1c1ccccc1Cl (stereo not given) here?
**A.** 118%

**Q.** With N#CC1=C(N)Oc2ccc3ccccc3c2C1c1ccccc1 (stereo not given) as the compound, how does the growth read?
**A.** 121%

**Q.** With Cn1nc(-c2ccccc2)c2c(-c3ccccc3)onc2c1=O as the compound, how does the growth read?
**A.** 53%

**Q.** For C#CCN=C[C@]12CC[C@@H](C(=C)C)[C@@H]1[C@H]1CC[C@@H]3[C@@]4(C)CCC(=O)C(C)(C)[C@@H]4CC[C@@]3(C)[C@]1(C)CC2, which growth is on record?
**A.** 104%

**Q.** For Cn1cccc1/C=C1/SC(=S)N(CCc2ccc(O)cc2)C1=O, which growth is on record?
**A.** 110%

**Q.** How did the growth turn out when Cc1ccc(-c2nc3ccc(Cl)cc3c(=O)n2N2C(=O)CSC2c2ccccc2Cl)cc1 (stereo not given) was run?
**A.** 74.6%

**Q.** Which growth does the source give for Cc1ccc(Sc2sc(-c3ccccc3)nc2[P+](c2ccccc2)(c2ccccc2)c2ccccc2)cc1 here?
**A.** 14.7%

**Q.** CC1(C)C(=O)CC[C@]2(C)[C@H]3C(=O)C=C4[C@@H]5C[C@@](C)(C(=O)NCCNCCN)CC[C@]5(C)CC[C@@]4(C)[C@]3(C)CC[C@@H]12 was tested. Which growth did it give?
**A.** 147%

**Q.** For COc1ccc(-c2nc(SCC(=O)Nc3ccc(C(C)=O)cc3)[nH]c(=O)c2C#N)cc1, which growth is on record?
**A.** 98.4%

**Q.** For CCC1C(=O)COC1=O (stereo not given), which growth is on record?
**A.** 90.5%

**Q.** Cn1cc(-c2csc(-c3cn(CCCN4CCCCC4)c4ccccc34)n2)c2cccnc21 was tested. Which growth did it give?
**A.** -84.3% (active)

**Q.** Which growth does the source give for Cc1ccc(-c2nc([P+](c3ccccc3)(c3ccccc3)c3ccccc3)c(N3CCOCC3)o2)cc1 here?
**A.** 20.8%

**Q.** For CC(=O)O[C@H]1CC[C@@]2(C)C(=CC[C@@H]3[C@@H]2CC[C@]2(C)C(=O)N(O)C(=O)C[C@@H]32)C1, which growth is on record?
**A.** 101%

**Q.** For C#CCn1c(C)cc(C)c(C#N)c1=O, which growth is on record?
**A.** 94.2%

**Q.** CCOC(=O)C/C(=C\c1ccccc1)C(C)=O was tested. Which growth did it give?
**A.** 96.3%

**Q.** C=C(C)[C@@H]1CC[C@]2(C)[C@H](CC=C3[C@@H]4CC(C)(C)CC[C@]4(C(=O)OC)CC[C@]32C)[C@@]1(C)CC/C(N)=N/O was tested. Which growth did it give?
**A.** 67.9%

**Q.** Which growth does the source give for CCN(CC)C(=O)CCCCCn1c2ccccc2c2c3c(c4c5ccccc5[nH]c4c21)C(=O)N(O)C3=O here?
**A.** 68.3%

**Q.** For C/C(=N\NC(=O)C(C)SC(C)C(=O)N/N=C(\C)c1cccnc1)c1cccnc1 (stereo not given), which growth is on record?
**A.** 106%

**Q.** Which growth does the source give for N=C(N)c1ccc(-c2ccc(-c3cc(F)cc(F)c3)o2)nc1 here?
**A.** 124%

**Q.** How did the growth turn out when O=C1c2cccc3cccc(c23)C(=O)N1CC#Cc1ccc2c3c(cccc13)C(=O)N(CCO)C2=O was run?
**A.** 165%

**Q.** With O=C(Nc1ccc(/C=C2\SC(=O)N(Cc3ccc(OC(F)(F)F)cc3)C2=O)cc1)c1ccc(Cl)c([N+](=O)[O-])c1 as the compound, how does the growth read?
**A.** 98.5%

**Q.** With O=C1c2cc3c(cc2-c2c1c1ccc(F)cc1c(=O)n2CCCN1CCOCC1)OCO3 as the compound, how does the growth read?
**A.** 106%

**Q.** For O=S(=O)(NCCNc1cc(-c2cn(-c3ccccc3)nc2-c2cccc(O)c2)ccn1)c1ccc(C(F)(F)F)cc1, which growth is on record?
**A.** 59.9%

**Q.** For CCSc1sc(-c2ccc(C)cc2)nc1[P+](c1ccccc1)(c1ccccc1)c1ccccc1, which growth is on record?
**A.** -6.69% (active)

**Q.** With COc1ccc(C2CC(=O)c3c(nc4ccc(Cl)cc4c3N)C2)cc1 (stereo not given) as the compound, how does the growth read?
**A.** 80.6%

**Q.** With Cc1ccc(-c2ccc(Nc3ccccc3)nn2)cc1S(N)(=O)=O as the compound, how does the growth read?
**A.** 142%

**Q.** For Cn1cc(-c2nc(-c3c[nH]c4ncccc34)cs2)c2cc(Cl)ccc21, which growth is on record?
**A.** 43.1%
